Sfp PPTase inh: blocks B. subtilis Sfp PPTase activity | Q9F4F7 | Biochemical Sfp PPTase activity, qHTS | Potency, µM, inactives show largest response in the series, negative = inhibition, most hits filed as inhibitors | hit rate 3.5% among 310,000 | AID 1490;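 note: the enzyme is Sfp with the accession as filed and its product quenches rhodamine fluorescence; 0% = enzyme reaction without inhibitor and -100% = no enzyme wells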
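After 15 min at room temperature with compound, 15 nM Sfp received 5 uM rhodamine-CoA plus 12.5 uM BHQ-2-ybbR (50 mM Hepes pH 7.6, 10 mM MgCl2). Rate came from the fluorescence difference over 30 min, ex 525/em 598 nm.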
G9a block: blocks human histone lysine methyltransferase G9a. hit rate 8.8% among 350,000. Q96KQ7. AID 504332. G9a H3K9 monomethylation, AlphaScreen, 2 h. Potency, µM (highest dose often 102 µM), for the others: at the highest dose activity, negative = inhibition, most hits filed as inhibitors; note: % is set by controls: 0 for no effect and ±100 for the full control effect; nearly all actives have a fitted effect of over 75% in size
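AlphaScreen detection with an anti-monomethyl H3K9 antibody quantified product after a 2 h room-temperature reaction containing 500 nM biotinylated H3K9 peptide, 20 µM SAM and 20 nM enzyme, which had been preincubated 15 min with compound.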
Glioma ERSR ind: ER stress response induction in glioma; hit rate 0.02% among 420,000; U87-MG GRP78 promoter luciferase reporter, 16 h; AID 602332; Potency, µM, inactives show top-dose activation, actives largely listed as activators; note: series mostly up to about 76 µM; % of control where 0% means no effect; nearly all actives have a fitted effect of over 35% in size
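Stably transfected U87-MG glioma cells carrying a GRP78-based luciferase sensor; 16 h compound incubation. Luminescence end-point read 10 min after Bright-Glo addition at room temperature.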
ALOX12 inh: blocks human arachidonate 12S-lipoxygenase. P18054. purified 12hLO, xylenol orange hydroperoxide absorbance. Potency, µM (series often up to 108 µM), for the others: at the top dose activity change, negative = inhibition, hits mostly inhibitors. hit rate 1.1% among 580,000. AID 1671190; note: % is set by controls: 0 for no effect and ±100 for the full control effect
Target sequence (P18054 whole entry, looked up): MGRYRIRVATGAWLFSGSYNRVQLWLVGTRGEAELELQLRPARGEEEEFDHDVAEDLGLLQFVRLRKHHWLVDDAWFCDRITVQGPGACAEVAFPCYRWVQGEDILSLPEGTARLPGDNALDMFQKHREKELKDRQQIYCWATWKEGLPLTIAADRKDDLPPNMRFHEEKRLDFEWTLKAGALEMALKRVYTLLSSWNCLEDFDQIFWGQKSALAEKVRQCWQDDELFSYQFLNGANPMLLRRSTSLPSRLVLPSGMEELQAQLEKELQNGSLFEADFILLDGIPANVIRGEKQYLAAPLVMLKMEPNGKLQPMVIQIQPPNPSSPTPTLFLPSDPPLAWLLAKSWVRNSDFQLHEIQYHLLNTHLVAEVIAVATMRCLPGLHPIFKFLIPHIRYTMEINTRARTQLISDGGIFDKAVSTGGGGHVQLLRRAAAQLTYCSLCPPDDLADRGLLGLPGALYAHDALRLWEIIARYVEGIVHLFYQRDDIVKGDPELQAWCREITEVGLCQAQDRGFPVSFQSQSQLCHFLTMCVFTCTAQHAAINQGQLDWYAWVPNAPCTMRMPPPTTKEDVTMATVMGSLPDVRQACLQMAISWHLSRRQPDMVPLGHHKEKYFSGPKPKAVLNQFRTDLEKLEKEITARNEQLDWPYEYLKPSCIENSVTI
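Purified human 12hLO (150 nM final) in 25 mM Hepes, 0.01% Triton X-100, pH 7.0 was preincubated 15 min at room temperature with compound. Then 40 uM arachidonic acid was added, 30 min. Hydroperoxide was read by Fe-XO absorbance ratio 573/405 nm.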
VDR inhibitor: vitamin D3 receptor (human) inhibition. P11473. VDR-SRC2-3 peptide fluorescence polarization, 2 h. Potency, µM, inactives show max response, negative = inhibition, most hits filed as inhibitors. hit rate 0.93% among 400,000. AID 504847; note: % is set by controls: 0 for no effect and ±100 for the full control effect
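Reagent solutions, kept cold and dark, are dispensed first; compounds are then pinned in at 23 nl, plates briefly spun, and incubated 2 h at ambient temperature. Inhibition of VDR–SRC2-3 peptide binding is read by fluorescence polarization.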
Active calls of the source: *; ? = inconclusive; . = not tested or not shown; [ ] = remark or other dose. This is one part of a sample in which hits are shown more often than they occur. Calls come from the whole dose curve; as a rule, active = well fitted curve in the direction sought with a large enough effect; inconclusive = small, poorly fitted or top-dose-only effect, or another doubt; inactive = no such curve, though single readings can be large; an effect the other way counts as inactive or inconclusive. Potency is the fitted concentration of half-maximal effect.

SMILES	Sfp PPTase inh	G9a block	Glioma ERSR ind	ALOX12 inh	VDR inhibitor
O=C(CN1C(=O)C2CC=C(Cl)CC2C1=O)Nc1ccc(C(=O)O)cc1 (stereo unspecified)	-13%	13µM*	0%	0%	0%
NC(=O)CC(NC(=O)c1ccccc1)c1ccc(N2CCC(N3CCCC3)CC2)c([N+](=O)[O-])c1 (stereo unspecified)	8%	.	-1%	-13%	-17%
CCCCNC(=O)c1cccc(C(=O)OC)c1	.	.	.	-3%	.
Cc1cc(C)c(NC(=O)CCn2cnc3c2c(=O)n(C)c(=O)n3C)c(C)c1	.	.	.	17%	.
CN(C)CC(NS(=O)(=O)c1ccccc1F)c1ccccc1 (stereo unspecified)	.	.	.	6%	.
O=C1CC(c2ccc3c(c2)OCCO3)Oc2ccc([N+](=O)[O-])cc21 (stereo unspecified)	4%	-25%	-11%	-17%	20µM*
Cc1cccc(C)c1NC(=O)CCc1c[nH]c2ccccc12	.	.	.	-45%	.
CC(=O)Nc1c(C)cccc1C(C)C	.	.	.	11%	.
C=C1N(S(=O)(=O)C(F)(F)F)CCC12CN(S(=O)(=O)c1ccc(C)cc1)c1ccccc12 (stereo unspecified)	.	.	.	0%	.
O=C(O)CCCC(=O)Nc1ccccc1SCCS(=O)(=O)c1ccc(Cl)cc1	56µM*	-33%	-2%	7%	-17%
O=C(CN1C(=O)NC2(CCOc3ccccc32)C1=O)c1c[nH]c2ccccc12 (stereo unspecified)	.	.	.	7%	.
COc1cccc(OC)c1C(=O)Nc1sc2c(c1C#N)CCC2	40µM*	.	-4%	2%	7%
CS(=O)(=O)c1ccccc1-c1nnc(NC(=O)CCS(=O)(=O)c2ccc(Cl)cc2)o1	.	6%	-3%	31%	-19%
COc1ccc(OC)c(NC(=O)c2c(NCc3cccs3)sc3c2CCCCC3)c1	.	11µM*	-1%	?	7%
CCCCN(C(=O)Cn1nnc2ccccc21)C(C(=O)NCc1ccco1)c1ccncc1 (stereo unspecified)	50µM*	?	-4%	1%	-14%
COc1cc(C2=NOC(C(=O)Nc3ccc4c(c3)OCO4)C2)cc(OC)c1OC (stereo unspecified)	-3%	25µM*	10%	3%	8%
CCOc1ccc(S(=O)(=O)NC(Cc2cnc[nH]2)C(=O)O)cc1 (stereo unspecified)	6%	50µM*	-7%	-6%	3%
N#Cc1cc2c(nc1SCC(=O)N1CCCCC1)CCCCC2	56µM*	2.8µM*	-1%	?	?
CC(C)(C)c1ccc(OCCNC(=S)NC(=O)c2cccnc2)cc1	-1%	12%[59 µM]	-1%	-1%	-16%
COc1ccc(N(C(=O)C(C)C)S(=O)(=O)c2cccs2)cc1	0%	18%	-5%	16%	-6%
N#Cc1c(NC(=O)C2CC(c3ccccc3Cl)=NO2)sc2c1CCC2 (stereo unspecified)	12%	?	3%	?	12%
CCNc1ccc(Br)cc(C(=O)/C=C/c2ccc(Cl)cc2)c1=O	40µM*	10µM*	10%	.	?
Cc1[nH]c2c(ccc3ccccc32)c1C1C(CCN)C1(C)C (stereo unspecified)	-4%	-44%[59 µM]	-3%	?	0%
CCOc1cc(C#N)ccc1OCC(=O)c1ccc2c(c1)CCCC2	.	.	.	-16%	.
CCOc1ccc(S(=O)(=O)N2CCN(C3(CC)CCN(C(=O)NC)C3)CC2)cc1 (stereo unspecified)	.	.	.	10%	.
SMILES	Sfp PPTase inh	G9a block	Glioma ERSR ind	ALOX12 inh	VDR inhibitor
Cc1[nH][nH]c(=O)c1C(c1ccc(-c2cccc(C(=O)O)c2)o1)c1c(C)[nH][nH]c1=O	16µM*	18µM*	4%	-4%	?
Cc1ccc(NC(=O)CSc2ccccc2C(=O)Nc2ccc3c(c2)OCCCO3)cc1	.	.	.	10µM*	.
Cc1ccc(C(C[N+](=O)[O-])c2c(N)n(C)c(=O)n(C)c2=O)cc1 (stereo unspecified)	4%	?	-11%	10%	79µM*
COc1ccc(CC(=O)NNC(=O)CSc2nc(C)c(C)c(=O)[nH]2)cc1	89µM*	-27%	-1%	6%	0%
Cc1ccc(C)n1-c1ccc(C(=O)O)cc1	-14%	8.9µM*	.	.	.
CCc1n[nH]c(=S)n1/N=C/c1ccc(N(C)c2ccccc2)cc1	-23%	?	0%	?	-22%
Cc1nc2cc(NC(=O)COc3ccc(Br)cc3)ccc2o1	.	.	.	12%	.
Cc1cc(C)nc(SCC(=O)NC2=NN=C(c3ccc(Br)cc3)CS2)n1	40µM*	?	1%	?	45µM*
CN(C)c1ccc(N2C(=NC(=O)C3CCCO3)SC3CS(=O)(=O)CC32)cc1 (stereo unspecified)	-2%	45µM*	1%	-1%	5%
CCOc1ccccc1C(=O)NCC(=O)N(C)Cc1cccnc1	17%	40µM*	-1%	-1%	-10%
COc1cccc(N(C(=O)Cn2nnc(-c3ccc(C)o3)n2)C(C(=O)NC(C)(C)C)c2cccs2)c1 (stereo unspecified)	5%	-13%[59 µM]	-8%	10%	13%
C=CCn1c(COc2ccc(Cl)cc2)nnc1SCC(=O)NCC(=O)OCC	15%	28µM*	2%	-6%	-2%
COc1cc(/C=C2\CC/C(=C\c3cc(OC)c(OC)c(OC)c3)C2=O)cc(OC)c1OC	-2%	3%[59 µM]	-4%	-7%	-2%
CC(C)c1ccc(NC(=S)NC2CCCCCC2)cc1	10%	27%[12.7 µM]	3%	-21%	-5%
Clc1ccccc1-c1nc(-n2ccnc2)c2ccccc2n1	3%	-47%[0.501 µM]	-4%	56µM*	56µM*
CC(=O)NC1CCCN(O)C(=O)/C=C(\C)CCOC(=O)C(NC(C)=O)CCCN(O)C(=O)/C=C(\C)CCOC(=O)C(NC(C)=O)CCCN(O)C(=O)/C=C(\C)CCOC1=O (stereo unspecified)	56µM*	-107%[59 µM]	0%	.	-9%
Cc1cc2oc(=O)cc(-c3ccccc3)c2c(C)c1-c1ccc(N(C)C)cc1	-7%	28µM*	-1%	-49%	8%
Nc1nc(COC(=O)c2ccc(O)cc2)nc2ccccc12	.	.	.	11%	.
N#C/C(=C/c1ccc(N2CCOCC2)o1)c1nc2ccccc2[nH]1	20µM*	8.9µM*	-9%	?	-23%
O=[N+]([O-])c1ccc(S(=O)(=O)N2CCn3cccc3C2c2ccc(Br)cc2)cc1 (stereo unspecified)	.	7.9µM*	-3%	?	-5%
CCN(C(=O)c1sc2nc3n(c(=O)c2c1C)CCCCC3)c1ccccc1F	.	8.9µM*	-2%	7%	7%
Cc1cc(C(=O)OC(C(=O)N(C)C)c2ccccc2)on1 (stereo unspecified)	.	.	.	20%	.
CC(C)C(=O)NC(=S)Nc1ccccc1C(=O)NC1CCCCC1	5%	50µM*	-2%	-19%	-10%
O=C1Nc2ccc(-c3cccc(C(F)(F)F)c3)cc2C(=O)N2CCN(C(=O)c3ccccc3)C[C@H]12	.	.	.	52%	.
CCOC(=O)C1CCN(C(=O)CCc2ccccc2)CC1	14%	1%[12.7 µM]	-3%	28%	-23%
CC(Oc1ccc2c(-c3ccccc3)cc(=O)oc2c1)C(=O)N[C@H](Cc1c[nH]c2ccccc12)C(=O)O (stereo partly specified)	1%	-3%[12.7 µM]	-1%	-30%	-6%
Nc1c(C(=O)Nc2c(Cl)cccc2Cl)sc2nc(-c3ccncc3)ccc12	.	.	.	-1%	.

Screening results deposited in PubChem BioAssay by National Center for Advancing Translational Sciences (NCATS).
